The panel holds about 79,000 compounds, 15% with a hit somewhere; the sample as a whole holds those more often. Rule as the data show it: active = growth inhibition above about 70%; inactive = the rest. *1 amine or outer side, *2 acyl side, *3 side chain or, on linkers, in order; H or OH if unused. Where a SMILES comes first, the peptide text is derived from it. [ ]: non-standard residue; d: D form. X8 = C=CCC(O[*:1])C(=O)[*:2]; NMeV = CN[CH](C(=O)O)C(C)C; NMeA = CN[CH](C)C(=O)O; βAla = NCCC(=O)O
Columns and labels:
[1] = NCI Yeast Anticancer Drug Screen. Data for the rad50 strain (AID 155);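 also: 0% = growth of vehicle-only cultures of the same strain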; settings: S. cerevisiae rad50 strain growth inhibition; at 50.0 µM; hits give high values
How it was run: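 Compounds were tested on a yeast strain with an engineered DNA damage repair alteration; the reported value is growth inhibition normalised to vehicle treatment.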

[2] = NCI Yeast Anticancer Drug Screen. Data for the mec2-1 strain (AID 157); settings: S. cerevisiae mec2-1 strain, at 50.0 µM, hits give high values
How it was run: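 Test agents were screened against the mec2-1 yeast strain, with defined DNA repair or cell cycle alteration. Growth was scored as inhibition against vehicle-only controls.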

[3] = NCI Yeast Anticancer Drug Screen. Data for the sgs1 mgt1 strain (AID 161);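 also: 0% = growth of cultures given vehicle only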; settings: S. cerevisiae sgs1 mgt1 strain, at 50.0 µM, hits give high values
How it was run: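 Mutant yeast exposed to compound; growth scored against vehicle-only wells.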

[4] = NCI Yeast Anticancer Drug Screen. Data for the cln2 rad14 strain (AID 165);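 also: 0% = growth equal to vehicle treated cultures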; settings: S. cerevisiae cln2 rad14 strain, at 50.0 µM, hits give high values
How it was run: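 Growth of compound-exposed yeast (cln2 rad14 genotype) measured and expressed as inhibition relative to vehicle.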

[5] = NCI Yeast Anticancer Drug Screen. Data for the bub3 strain (AID 167); settings: S. cerevisiae bub3 mutant strain, at 50.0 µM, hits give high values
How it was run: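 Growth of a checkpoint-deficient yeast mutant is measured after compound exposure. Values represent inhibition relative to vehicle.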

[6] = NCI Yeast Anticancer Drug Screen. Data for the mlh1 rad18 strain (AID 175); settings: S. cerevisiae mlh1 rad18 strain growth inhibition; at 50.0 µM; hits give high values
How it was run: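 In this whole-cell yeast screen, a strain with altered DNA damage repair is challenged with compound, and its growth is measured against matched vehicle-treated controls.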

Measured: growth inhibition

CC1(C)CC(C)(OC(=O)c2ccccc2)N=N1 (configuration not stated)
inactive: [1] 14.6% | [2] -11.1% | [3] 20.1% | [4] -16.4% | [5] 4.35% | [6] 11.1%

O=C(c1ccccc1)c1ccccc1
inactive: [1] 23.9% | [2] 2.35% | [3] -13.2% | [4] -16.8% | [5] 14.3% | [6] 14.1%

O/N=C1/C(=C/c2ccccc2)CCCC1C(NO)c1ccccc1 (configuration not stated)
inactive: [1] 27.9% | [2] 10.2% | [3] 27.2% | [4] 28.1% | [5] 17.1% | [6] 57.6%

CCC(O)CNCc1c2ccccc2cc2ccccc12 (configuration not stated)
inactive: [1] 20.1% | [2] 14.7% | [3] 22.1% | [4] 12.6% | [5] 1.95% | [6] 10.8%

CCOC1C=CCCC1 (configuration not stated)
inactive: [1] -1.75% | [2] 23.6% | [3] -6.35% | [4] 9.4% | [5] 14.8% | [6] -14%

NC(N)=NC(N)=Nc1ccccc1
inactive: [1] -15.9% | [2] 14.8% | [3] -1.8% | [4] -5.9% | [5] 1.15% | [6] 11.6%

Cc1cccc(C)c1Nc1nc(C)c(C(=O)CC(=O)C(=O)Nc2c(C(C)C)cccc2C(C)C)s1
inactive: [1] 18.3% | [2] -6.35% | [3] 46.3% | [4] -15.7% | [5] -3.55% | [6] 19.6%

NC(Cc1ccc(O)c(O)c1)P(=O)(O)O (configuration not stated)
inactive: [1] -72.8% | [2] -38% | [3] -35.7% | [4] -5.75% | [5] -0.1% | [6] -27.8%

NC(=O)c1cc[n+](-c2ccc([N+](=O)[O-])cc2[N+](=O)[O-])cc1
inactive: [1] 19.2% | [2] 0.45% | [3] 27.2% | [4] 34.6% | [5] 19.2% | [6] 56.5%

C=CCC1OC(=O)CCNC(=O)C(C)N(C)C(=O)C(C(C)C)N(C)C(=O)C(C(C)CC)NC(=O)C2CCCN2C1=O (configuration not stated) (cyclo([X8]PI[NMeV][NMeA][βAla]); configuration not given here)
inactive: [1] 15.3% | [2] 10.1% | [3] 5.55% | [4] 11.5% | [5] 8.35% | [6] 17.8%

O=C(O)/C=C\c1ccc(OC(=O)c2ccccc2)cc1
inactive: [1] -1.1% | [2] -12.6% | [3] -21% | [4] -24.6% | [5] -4.95% | [6] 33.1%

CN(C)CCC(=O)C(=Cc1ccc(O)cc1)C(=O)CCN(C)C
inactive: [1] -35.2% | [2] -38.1% | [3] -2.4% | [4] -3.5% | [5] 7.1% | [6] -39.5%

CCCCCCCC1CC(OCC)OC(CCCCCCC)O1 (configuration not stated)
inactive: [1] -1.8% | [2] -15.1% | [3] -6.95% | [4] -8.2% | [5] -2.25% | [6] -18.4%

NC(=O)N/N=C1/C=C2CCCCC2CC1 (configuration not stated)
inactive: [1] 6.8% | [2] 0.35% | [3] -1% | [4] 10.8% | [5] -16.4% | [6] 10.2%

N#CCNC=O
inactive: [1] -2.9% | [2] 7.35% | [3] -13.4% | [4] -11.9% | [5] 2.8% | [6] -11.5%

CC1CN(C(=S)Nc2ccccc2)C(C)CN1CCO (configuration not stated)
inactive: [1] 58.5% | [2] 1.6% | [3] 14.2% | [4] -39% | [5] -3.9% | [6] 16.6%

Oc1ccccc1C1N=NC2=C(CCCC2)N1O (configuration not stated)
inactive: [1] -12.9% | [2] -26.4% | [3] -2.5% | [4] -12.1% | [5] 21.9% | [6] -7.15%

Cc1ccc(-c2n[nH]c(CC#N)n2)cc1
inactive: [1] 5.55% | [2] 1.6% | [3] -4.6% | [4] -12.7% | [5] -1.55% | [6] 18.7%

Nc1cccc(C(O)c2ccccc2)c1 (configuration not stated)
inactive: [1] 11.2% | [2] -1.15% | [3] 0.1% | [4] 6.25% | [5] 7.3% | [6] 13.1%

CC(Cc1ccccc1)NC(=O)CCCN1C(=O)c2ccccc2C1=O (configuration not stated)
inactive: [1] -2.55% | [2] 1% | [3] -10.7% | [4] -37.8% | [5] 6.4% | [6] -5.15%

N#Cc1c[nH]c2cccc([N+](=O)[O-])c12 (tested in a mixture with another compound)
inactive: [1] 7.95% | [2] -10.9% | [3] 7.8% | [4] 17.9% | [5] 13.4% | [6] -2.8%

O=C(CC(=O)n1nc(-c2ccccc2)c(N=Nc2ccccc2Cl)c1-c1ccccc1)Nc1ccc(Cl)cc1
inactive: [1] -9.5% | [2] 8.45% | [3] -3.95% | [4] 13.9% | [5] -18.7% | [6] -8.65%

Cc1ccc(C(=O)Oc2ccccc2)cc1
inactive: [1] -3.35% | [2] -5.1% | [3] -11.7% | [4] -34.2% | [5] -7.2% | [6] -20%

CC(=O)OCCOCNC(=S)N/N=C/c1ccccn1
inactive: [1] 24.2% | [2] 26% | [3] -8.35% | [4] 6.7% | [5] 12.6% | [6] 45.6%

CC12CCC=CC1=CC(=O)CC2 (configuration not stated)
inactive: [1] 1.35% | [2] 16.5% | [3] 1.05% | [4] 4.65% | [5] -6.8% | [6] 32.9%

C=CCOC(=O)CC(O)(CC(=O)OCC=C)C(=O)OCC=C
inactive: [1] -3.4% | [2] -17.9% | [3] -11.8% | [4] -35.5% | [5] -6.4% | [6] -12.2%

CCOc1c(N=Nc2ccc(Cl)cc2)c(C)nn1C(N)=S
inactive: [1] -19.2% | [2] 16.2% | [3] 12.2% | [4] -12.6% | [5] 36.4% | [6] 44.5%

COc1cc(-c2cc(O)c(-c3ccc4ccccc4n3)c(=O)[nH]2)cc(OC)c1OC
inactive: [1] 6.75% | [2] 14.6% | [3] 1.6% | [4] 11.8% | [5] -27.1% | [6] 23.4%

C=C1C(=O)OC2/C=C(\C)C(O)CC(O)C(C)(O)CC(OC(=O)/C(C)=C/C)C12 (configuration not stated)
inactive: [1] -0.7% | [2] -25.2% | [3] -10.4% | [4] 14.1% | [5] 6.5% | [6] -10.8%

O=[N+]([O-])c1ccc(COP(=O)(OCc2ccc([N+](=O)[O-])cc2)OCc2ccc([N+](=O)[O-])cc2)cc1
inactive: [1] -8% | [2] -2.35% | [3] 2.9% | [4] -46.5% | [5] 25.3% | [6] 4.75%

COc1ccc(C(C)c2cc3c(cc2OC)OCO3)cc1OC (configuration not stated)
inactive: [1] -4.95% | [2] -6.7% | [3] 11.1% | [4] 5.2% | [5] 16.9% | [6] 25.3%

N#Cc1c2c(c(-c3cccs3)n(C3OC(CO)C(O)C(O)C3O)c1=S)CCc1ccccc1-2 (configuration not stated)
inactive: [1] 10.7% | [2] -9.55% | [3] -3.35% | [4] -20.4% | [5] 0.8% | [6] 1.6%

CC(C)(C)C(=CS(=O)/N=C/c1ccccc1)C(C)(C)C (configuration not stated)
inactive: [1] -27.4% | [2] -33% | [3] -28.6% | [4] -7% | [5] -37% | [6] -9.85%

CCN1CCC(O)(c2ccc(Oc3ccc(F)cc3)cc2)C(C(=O)c2ccc(Oc3ccc(F)cc3)cc2)C1 (configuration not stated)
inactive: [1] 20.1% | [2] 2.9% | [3] 14.6% | [4] 5.95% | [5] 5.65% | [6] 29.9%

CC1=CC[P+](Cc2ccccc2)(c2ccccc2)C1 (configuration not stated)
inactive: [1] -25.4% | [2] 14.7% | [3] 22.2% | [4] 4.35% | [5] 8.2% | [6] 8.8%

CC1=NN2C(=O)C(C)SC2=NC(C)(C)C1 (configuration not stated)
inactive: [1] -5.6% | [2] -17.9% | [3] -3.15% | [4] 29.2% | [5] -8.2% | [6] -16.3%

CN(C)c1ccc(N=Nc2cccc3ccoc23)cc1
inactive: [1] 11.6% | [2] -23.6% | [3] 9.9% | [4] -28.3% | [5] 14.9% | [6] 14%

O=C(Nc1ccc(Cl)c(C(F)(F)F)c1)C(=O)c1c(O)c2ccccc2oc1=O
inactive: [1] 9.85% | [2] 4.7% | [3] -11.7% | [4] -38.5% | [5] -19.1% | [6] 5.3%

COc1ccc(-c2cc3cc(OC)c(OC)cc3c[n+]2C)cc1OC
inactive: [1] 28.3% | [2] 5.4% | [3] 5.6% | [4] 16.1% | [5] -2.3% | [6] -0.55%

O=C(OCc1ccccc1CN1CCCC1)c1ccc([N+](=O)[O-])cc1Cl
inactive: [1] -13% | [2] -15.8% | [3] -13.7% | [4] -52.7% | [5] -0.9% | [6] -54.8%

CCN(CC)CCNc1cccc(Cl)c1
inactive: [1] 60.1% | [2] 9.25% | [3] 34.4% | [4] 25.2% | [5] 29.1% | [6] 47.5%

Cc1ccc(S(=O)(=O)/N=[N+](\[O-])c2ccc(N(C)C)cc2)cc1
inactive: [1] -32.4% | [2] -3.35% | [3] -7.55% | [4] -35.7% | [5] -7.8% | [6] -3.35%

Source: PubChem BioAssay (NCI)
